Jurkat NFkB inh = inhibitors of the PMA/ionomycin-induced NF-kB reporter in Jurkat cells. inhibition, % at 4 µM. 330,000 tested, 0.53% active. PMA/ionomycin-induced NF-kB luciferase reporter, luminescence. AID 435003; in the data active = inhibition above about 50%
Gli-Sufu block = blocks Gli-Sufu signaling in a luciferase reporter. 340,000 tested, 0.74% active. Sufu-KO-LIGHT fibroblasts, Gli luciferase reporter luminescence. inhibition, % at 5 µM;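 active = inhibition above about 55%, limit read from the data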;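 note: 0% = DMSO-treated cells and 100% = wells with medium but no cells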
COUP-TFII inh = NR2F2 (human) inhibition, primary screen; P24468; HEK293T NGFI-A luciferase reporter, luminescence; inhibition, % at 8.6 µM; 370,000 tested, 0.7% active; AID 686940;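 active = inhibition above a per-plate cutoff, mean inhibition of test wells between control levels plus 3 SD, cut at about 38% in these data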;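 note: cells cotransfected with COUP-TFII expression vector driving the NGFI-A reporter; 0% = median of COUP-TF2 test wells and 100% = reporter-only cells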
Target sequence (P24468 whole entry, looked up): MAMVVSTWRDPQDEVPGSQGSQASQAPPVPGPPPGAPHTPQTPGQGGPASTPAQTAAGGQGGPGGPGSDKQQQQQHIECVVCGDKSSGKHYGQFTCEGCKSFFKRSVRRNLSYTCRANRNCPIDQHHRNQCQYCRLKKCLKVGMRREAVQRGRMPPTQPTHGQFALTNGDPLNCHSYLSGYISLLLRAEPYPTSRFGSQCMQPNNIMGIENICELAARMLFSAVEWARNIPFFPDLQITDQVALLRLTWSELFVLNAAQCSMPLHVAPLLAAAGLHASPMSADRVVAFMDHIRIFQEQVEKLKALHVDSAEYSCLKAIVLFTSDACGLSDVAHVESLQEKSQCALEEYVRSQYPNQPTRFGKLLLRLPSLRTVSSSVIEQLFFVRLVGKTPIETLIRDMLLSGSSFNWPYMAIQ
697 NFkB inh = lowers PMA/ionomycin-induced NF-kB signal in 697 B cells; 697 B-cell NF-kB luciferase reporter, 16 h; 330,000 tested, 0.33% active; inhibition, % at 4 µM; in the data active = inhibition above about 35%
Cardio protect = myocardial damage modulation in H9c2 cells | H9c2 cardiomyocytes, H2O2 injury protection, ATPLite, 2 h | protection from H2O2 cell death, % at 20 µM | 360,000 tested, 0.63% active | AID 588492;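 active = compounds giving at least 50% protection of heart cells from peroxide-induced death in the single-dose screen, raw or plate-pattern-corrected value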;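 note: 0% = DMSO wells with peroxide and 100% = DMSO wells without peroxide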
H9c2 TAG inh = inhibitors of triacylglycerol accumulation | 230,000 tested, 0.66% active | inhibition, % at 12.5 µM | H9c2 cells, Nile Red lipid (TAG) fluorescence; cells loaded with 200 µM oleic acid | AID 651582;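 active = pattern-corrected inhibition of lipid staining of at least 50% with the nuclear-stain viability signal not falling by more than 50%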;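 note: 0% = DMSO wells and 100% = triacsin C control wells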
Jurkat NFkB conf = lowers PMA/ionomycin-induced NF-kB signal in Jurkat cells. inhibition, % at 4 µM. Jurkat NF-kB luciferase, 16 h. 2,700 tested, 27% active. AID 435020. shares compounds with Jurkat NFkB inh;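 active = inhibition reaching about 45% at 4 µM in either replicate, limit read from the data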;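 note: plate controls were PMA/ionomycin stimulated DMSO wells for no effect and unstimulated DMSO wells for full effect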
697 NFkB conf = inhibitors of the PMA/ionomycin-induced NF-kB reporter in 697 B cells, retest | shares compounds with 697 NFkB inh | 2,000 tested, 35% active | inhibition, % at 4 µM | 697 B-cell NF-kB luciferase, 16 h; in the data active = inhibition mostly above about 28%, no sharp cut-off; inactive = mostly below about 22%
Numbers without * were called inactive; i = inactive; · = no result given. A selection: hits, their analogues and other compounds. The true share with any hit is near 2.6%.

SMILES | Jurkat NFkB inh | Gli-Sufu block | COUP-TFII inh | 697 NFkB inh | Cardio protect | H9c2 TAG inh | Jurkat NFkB conf | others
O=S(=O)(c1ccc2ccccc2c1)N1CCN(C(=S)Nc2ccc(F)cc2)CC1 | 13 | 14 | 10 | 12 | -8 | · | ·
COc1ccc(/C=C(\C#N)C(=O)Nc2cccc3ncccc23)cc1OC | -1 | -1 | -5 | -2 | 1 | 3 | ·
C=CC[C@H]1c2ccccc2[C@H]2N3N=Cc4ccccc4[C@H]3[C@H](CCCC)C(=O)N2N1C(=O)c1ccccc1 | · | · | 16 | · | · | · | ·
O=C(Nc1cccc2ccccc12)OC1C=CS(=O)(=O)C1 (stereo not drawn) | 90* | 2 | 10 | -45 | 8 | 18 | 65*
CCOC(=O)COc1cc2c3c(c(=O)oc2cc1C)CCCC3 | 14 | 6 | -14 | 25 | -14 | 0 | ·
Cc1cc(Oc2cccnc2)ccc1NC(=O)CCc1c[nH]c2ccccc12 | · | · | 6 | · | · | · | ·
Clc1ccc2nc3c4ccccc4cnn3c2c1 | -160 | -42 | -45 | -174 | -8 | -10 | -121
COc1cc(SC)ccc1C(=O)Nc1ccccn1 | -166 | -96 | -34 | -221 | -17 | -3 | -96
CCOC(=O)c1cn[nH]c1NC(=S)Nc1ccc(Cl)cc1 | -185 | -72 | -7 | -449 | -13 | -7 | -109 | 697 NFkB conf=-268
Cc1ccccc1CN(C)CCS(=O)(=O)c1cc(Cl)ccc1Cl | -9 | -1 | -9 | 36* | -3 | · | · | 697 NFkB conf=3
COc1cccc(-c2cc3onc(-c4ccccc4)c3c(=O)n2C)c1 | -204 | -37 | -63 | -460 | -12 | -6 | -129 | 697 NFkB conf=-461
CC(NC(=O)[C@H](Cc1c[nH]c2ccccc12)NC(=O)[C@@H]1Cc2ccccc2CN1)c1ccccc1 (stereo partly drawn) | 7 | 7 | -2 | 18 | -2 | · | ·
COc1ccc2nc(NC(=O)c3ccccc3F)sc2c1 | -154 | -105 | -64 | -279 | -20 | 0 | -116 | 697 NFkB conf=-318
Cc1ccnc(NC(=O)c2sc3ccccc3c2Cl)c1 | -153 | 4 | -38 | -401 | -21 | · | -88 | 697 NFkB conf=-287
c1ccc2sc(Nc3nc4cc5c(cc4s3)OCO5)nc2c1 | -148 | -80 | -39 | -290 | -2 | · | · | 697 NFkB conf=-324
CC[n+]1c(/C=C/N(C)c2ccccc2)n(-c2ccccc2)c2ccc(-c3nc4ccccc4s3)cc21 | 98* | 91* | · | 54* | -19 | · | 91* | 697 NFkB conf=83*
N/C(=N\OC(=O)c1ccc(Cl)cc1Cl)c1ccccc1 | -195 | -55 | -22 | -292 | -18 | · | -70 | 697 NFkB conf=-436
COc1cc(SC)ccc1C(=O)Nc1ccc2ncccc2c1 | -206 | -159 | -8 | -383 | -5 | · | -153 | 697 NFkB conf=-345
Cc1cc2ccccc2cc1C(=O)c1ccccc1 | · | 0 | 4 | · | -8 | -11 | ·
O=C(Nc1ccc([N+](=O)[O-])cc1)C(=O)Nc1cccc(C(=O)O)c1 | 56* | -138 | -54 | 46* | -23 | 7 | 67* | 697 NFkB conf=23*
Cc1c(-c2nc(-c3ccc(C(C)(C)C)cc3)no2)n(C)oc1=O | 60* | -134 | -48 | -418 | 2 | 0 | -31 | 697 NFkB conf=-413
N/C(=N\OC(=O)c1ccccc1Cl)c1ccc(Cl)cc1 | -166 | -69 | -38 | -217 | -30 | -26 | -123
Cc1ccc(S(=O)(=O)/C(=C\N(C)C)c2cnc(Cl)s2)cc1 | 10 | -5 | 0 | 36* | 0 | -33 | · | 697 NFkB conf=23
CSc1ccccc1NC(=O)CN1CCN(c2ccccn2)CC1 | 3 | 1 | 15 | -3 | 2 | · | ·
O=C(N/N=C/c1ccc([N+](=O)[O-])o1)c1cc(-c2ccc(-c3ccccc3)cc2)nc2ccccc12 | -177 | -70 | -37 | i | -29 | 32 | -85 | 697 NFkB conf=i
SMILES | Jurkat NFkB inh | Gli-Sufu block | COUP-TFII inh | 697 NFkB inh | Cardio protect | H9c2 TAG inh | Jurkat NFkB conf | others
O=C(Cc1nc(=O)c2ccccc2s1)Nc1ccccc1 | -208 | -124 | -73 | -318 | -16 | · | -148 | 697 NFkB conf=-256
c1ccc(-c2ccc3ccccc3n2)cc1 | -92 | -73 | -29 | -83 | -5 | · | ·
Cc1cc(C)c(NN=c2c(=O)c3ccccc3c2=O)c(C)c1 | -190 | -15 | -33 | -133 | 1 | · | -62
COc1cc(-n2c(C)nc3cc(C(=O)N4CCCN(C(C)=O)CC4)ccc32)cc(OC)c1OC | · | · | 4 | · | · | · | ·
Cc1nc(NC(=O)c2csc3ccccc23)sc1C | -165 | -64 | -34 | -145 | -7 | · | -129
COc1ccc(OC)c(C2C3=C(COC3=O)Nc3cc4c(cc32)OCO4)c1 (stereo not drawn) | 77* | 14 | -83 | 43* | 8 | · | 42 | 697 NFkB conf=39*
O=C(c1cnn2c(C(F)F)cc(-c3ccccc3)nc12)N1CCOCC1 | -10 | 2 | 0 | 2 | 4 | · | ·
Cc1cccn2cc(-c3ccc(Cl)cc3)nc12 | -194 | -119 | -34 | -241 | -17 | 10 | -111
Cc1cc2nc(-c3ccc(SCC(=O)N4CCc5ccccc54)nc3)[nH]c2cc1C | -126 | -94 | · | -313 | -14 | · | · | 697 NFkB conf=-200
CC(=O)c1cc2c(C)c(C(=O)c3ccccc3)oc2cc1O | -186 | -89 | -58 | -362 | -4 | -4 | -93 | 697 NFkB conf=-303
COc1cc([N+](=O)[O-])cc(/C=N/NC(=O)c2ccc(NC(=O)c3ccc(C)cc3)cc2)c1O | 86* | 27 | -4 | 81* | 17 | 111 | 55* | 697 NFkB conf=77*
O=C(/C=C/Nc1ccccc1)c1ccc(Cl)cc1Cl | -186 | -102 | -56 | -251 | -15 | · | -104 | 697 NFkB conf=-211
CC(=O)Nc1cccc(-c2cn3ccc(C)cc3n2)c1 | -93 | -73 | -50 | -134 | -16 | · | ·
COc1ccc(-c2noc(CCCC(=O)NCC3CCCO3)n2)cc1 (stereo not drawn) | -10 | 16 | 15 | 41* | -7 | · | · | 697 NFkB conf=21
Nc1c(C(=O)CSc2nc3ccccc3o2)c(=O)[nH]c(=O)n1C1CC1 | -40 | -15 | -32 | -323 | -1 | 12 | · | 697 NFkB conf=-334
O=C1C=CC(O)(c2cc(=O)c3c(O)cc(O)cc3o2)C=C1 | 89* | 47 | 0 | i | -2 | 97 | 71* | 697 NFkB conf=i
COc1cccc(N/C=C/C(=O)c2ccc(C)cc2)c1 | -153 | -85 | -18 | -329 | -22 | -6 | -78 | 697 NFkB conf=-177
C/C(C=NNC(=O)CSc1nnc(-c2ccccc2)n1-c1ccc(C)cc1)=C\c1ccco1 | · | · | 14 | · | · | · | ·
C[C@]12c3[nH]c4ccccc4c3CCN1C(=O)C(CC(=O)NCC13CC4CC(CC(C4)C1)C3)C[C@@H]2C(=O)N1CCOCC1 (stereo partly drawn) | 1 | 0 | 4 | -10 | -1 | 13 | ·
CCCc1nc(SCC(=O)Nc2cc(C)on2)c2ccccc2n1 | -10 | 6 | 6 | 6 | -3 | 4 | ·
COC(=O)CSc1nc2cc3c(cc2cc1C#N)OCO3 | -202 | 12 | -62 | -183 | 2 | 5 | -102
